# Test results published in the supplement of paper PMC8726507.
# Tested on: Plasmodium falciparum NF54-HGL (transmission to Anopheles stephensi)
# Experiment: percentage of barcode signal found in uninfected mosquitoes (transmission-blocking activity); higher = stronger blocking of transmission to mosquito, active = 80 or more
# Conditions: 10 µM; gametocyte preincubation time 24 h; readout time post-feed 8 days
# Procedure: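 The mixture was fed to Anopheles stephensi in 96-well plates as blood meals tagged with DNA-barcoded Asaia bacteria. Eight days later, mosquitoes were classed infected or uninfected by luminescence (mean + 5 SD of unfed controls). Barcodes were quantified by Luminex MagPlex-TAG in the pooled uninfected and infected Asaia cultures, background-corrected, and the score is % of barcode signal in uninfected mosquitoes = 100*Iu/(Iu+Ii).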
row,SMILES,percentage of barcode signal found in uninfected mosquitoes
1,CC1CS(=O)(=O)CCN1/N=C/c1ccc([N+](=O)[O-])o1 (stereo not given),91.3% (active)
2,COc1nc2ccc(Br)cc2cc1[C@@H](c1ccccc1)[C@@](O)(CCN(C)C)c1cccc2ccccc12,-3.2% (inactive)
3,COc1ccc(OC)c(NCc2ccc3nc(N)nc(N)c3c2Cl)c1,94.7% (active)
4,CC(Oc1ccccc1)C(=O)Nc1nc(-c2ccccn2)cs1 (stereo not given),84.2% (active)
5,Cc1cc(C(=O)Nc2ccc(-c3ccccc3)cc2)no1,64% (inactive)
6,Cc1cnc(CCNC(=O)c2cc(-c3ccc(Cl)cc3)cs2)[nH]1,7.14% (inactive)
7,Cc1nc2ccccn2c1C(=O)NCc1ccc(Cl)cc1,48.8% (inactive)
8,Brc1c(-c2ccc3c(c2)OCO3)nc2ncccn12,6.02% (inactive)
9,O=C(Nc1ccc(N2CCNCC2)cc1)c1ccn2ncc(-c3cccc(Cl)c3)c2n1,81.5% (active)
10,COc1ccc(-c2cnc3ccc(NCc4ccc(S(N)(=O)=O)cc4)nn23)cn1,68.2% (inactive)
11,Cc1cc(C(=O)Nc2cnn(Cc3ccc(Cl)cc3Cl)c2)no1,42.7% (inactive)
12,COc1ccc(C2(C(=O)Nc3ccc(Br)cc3)CCCC2)cc1,15.2% (inactive)
13,Cc1ccc(NC(=O)c2nc[nH]c2C(=O)Nc2nc3ccccc3[nH]2)c(C)c1,73.8% (inactive)
14,O=C(NC1CC1)c1ccc(N2CCC(Cc3ccccc3)CC2)nc1,77.8% (inactive)
15,c1ccc(Oc2ccc(-c3cc(C4CCOCC4)[nH]n3)cc2)cc1,10.6% (inactive)

# Same assay, conditions: 20 µM; gametocyte preincubation time 24 h; readout time post-feed 8 days
row,SMILES,percentage of barcode signal found in uninfected mosquitoes
1,CCOc1ccc(OCC(=O)Nc2cc(C)cc(C)c2)cc1,17.5% (inactive)
2,COc1ccc(S(=O)(=O)Nc2ccc(CN3CCN(C(=O)c4cccc(C#N)c4)CC3)cc2)cc1,8.68% (inactive)
3,O=C([C@@H](c1ccc(Cl)cc1)c1cccnc1)N1CCN(c2ccc(C(F)(F)F)cc2)CC1,-0.981% (inactive)
4,COc1ccc2nccc(NC(=O)C3CCN(CCc4ccc(Cl)cc4)CC3)c2n1,5.62% (inactive)
5,c1cncc(NCc2ccc(-c3cc4ccncc4cc3OC3CCNCC3)s2)c1,99.4% (active)
6,CCCCCCCCCCCCCCCCOP(=O)([O-])OCC[N+](C)(C)C,-0.352% (inactive)
7,CCN(CC)S(=O)(=O)c1ccc(C(=O)Nc2cc(C)nn2-c2nc(C)c(C)c(=O)[nH]2)cc1,66.7% (inactive)
8,C[C@@H]1[C@H](O)[C@@H](C)/C=C/C=C/C=C/C=C/C=C/C=C/C=C/[C@H](O[C@@H]2O[C@H](C)[C@@H](O)[C@H](N)[C@@H]2O)C[C@@H]2O[C@](O)(C[C@@H](O)C[C@@H](O)[C@H](O)CC[C@@H](O)C[C@@H](O)CC(=O)O[C@H]1C)C[C@H](O)[C@H]2C(=O)O,-1.39% (inactive)
9,O=C(C1CCN(c2cc(-n3cccc3)ncn2)CC1)N1CCc2ccccc2C1,26.4% (inactive)
10,CCN(CC)C(=O)N1CCN(C)CC1,4.35% (inactive)
11,N=C(N)Nc1ccc(-c2ccc(-c3ccc(NC(=N)N)cc3Cl)o2)c(Cl)c1,39.3% (inactive)
12,Cc1ccc(-c2nc(CN(Cc3ccccn3)C(C)C)cs2)o1,81.4% (active)
13,CCc1ccc(S(=O)(=O)Nc2cc(CN3CCN(CCC(C)C)CC3)ccc2C)cc1,22.9% (inactive)
14,CNCCC(Oc1ccc(C(F)(F)F)cc1)c1ccccc1 (stereo not given),27.5% (inactive)
15,CC(=O)N1CCN(c2ccc(Oc3ccc(Cl)cc3O)cc2)CC1,23.4% (inactive)
16,COc1ccc2nc(C)cc(OCC(=O)NCc3ccccc3)c2c1,2.14% (inactive)
17,O=C(CN1CCOCC1)Nc1ccc2ncnc(Nc3ccc(OCc4cccc(F)c4)c(Cl)c3)c2c1,1.6% (inactive)
18,Nc1nccc2ccc(Oc3ccncc3)cc12,37.6% (inactive)
19,C[C@H](C(N)=O)N1CCCC[C@H]1c1ccc(OCc2cccc(F)c2)cc1,25% (inactive)
20,COc1ccc(Cn2cnc3c(-c4ccco4)nc(Cl)nc32)cc1,21.6% (inactive)
21,COc1cccc(-c2cc3c(Nc4cccnc4)nccc3[nH]2)c1,29% (inactive)
22,Cc1cc(NCCc2ccccc2)nc(NC(=N)Nc2ccc(Cl)cc2)n1,75.8% (inactive)
23,CCC(Sc1nc2ccccc2o1)C(=O)Nc1nnc(C)s1 (stereo not given),-0.757% (inactive)
24,O=C(Nc1cccc(Cl)c1)c1cnc(N2CCN(c3ccncc3)CC2)c(Cl)c1,56% (inactive)
25,CCCn1c(NC(=O)c2ccc3ccccc3n2)nc2ccccc21,56.6% (inactive)
